A selection: hits, their analogues and other compounds. The true share with any hit is near 3.3%.
AmpC no deterg = blocks E. coli AmpC beta-lactamase in detergent-free assay. Potency, µM (highest dose often 57.1 µM), for the others: at the top dose activity change, negative = inhibition, hits mostly inhibitors. P00811. AmpC nitrocefin hydrolysis, absorbance 480 nm, 0.0001% Triton. 330,000 compounds, 0.52% hits;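 also: plate controls were no compound for no effect and no enzyme for full effect; nearly all actives have a fitted effect of over 20% in size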
Target sequence (P00811 whole entry, looked up): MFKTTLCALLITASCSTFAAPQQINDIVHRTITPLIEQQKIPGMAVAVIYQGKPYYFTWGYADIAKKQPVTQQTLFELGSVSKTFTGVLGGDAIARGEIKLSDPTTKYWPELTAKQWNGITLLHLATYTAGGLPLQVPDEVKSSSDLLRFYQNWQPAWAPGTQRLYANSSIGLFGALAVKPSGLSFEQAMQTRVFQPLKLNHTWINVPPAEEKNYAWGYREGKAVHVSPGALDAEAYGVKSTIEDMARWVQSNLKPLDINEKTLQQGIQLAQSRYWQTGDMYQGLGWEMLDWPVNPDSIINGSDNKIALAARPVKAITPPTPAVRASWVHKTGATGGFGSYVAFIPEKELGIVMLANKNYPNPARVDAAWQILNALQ
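20 mM phosphate pH 7.0 + 0.01% (detergent screen) or 0.0001% Triton X-100; 5.3 nM AmpC reagent; cpd preinc 15 min RT; nitrocefin (800 uM stock) to start; A480 q20 s × 4 min; Activity was normalised to no-enzyme and no-compound control wells.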
Sm TGR block = inhibitors of Schistosoma mansoni thioredoxin glutathione reductase. purified TGR, DTNB reduction, TNB absorbance 405 nm. Potency, µM (series often up to 114 µM), for inactives: at the highest dose activity change, negative = inhibition, actives largely listed as inhibitors. 360,000 compounds, 3% hits; also: nearly all actives have a fitted effect of over 60% in size
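Kinetic colorimetric format: TGR-catalysed, NADPH-driven DTNB reduction monitored via TNB absorbance. Enzyme dispensed at 20 nM; compound exposure 15 min at room temperature before reaction start.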
AmpC inh detg = blocks E. coli AmpC beta-lactamase in detergent assay; P00811; AmpC hydrolysis of nitrocefin, absorbance 480 nm, 0.01% Triton; Potency, µM (top dose mostly 114 µM), inactives show at the top dose activity change, negative = inhibition, most hits filed as inhibitors; 370,000 compounds, 0.041% hits; AID 485294;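 also: 0% = no-compound wells and -100% = no-enzyme wells; nearly all actives have a fitted effect of over 25% in size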
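20 mM phosphate pH 7.0 + 0.01% (detergent screen) or 0.0001% Triton X-100; 5.3 nM AmpC reagent; cpd preinc 15 min RT; nitrocefin (800 uM stock) to start; A480 q20 s × 4 min; Activity was normalised to no-enzyme and no-compound control wells.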
* hit, by the source's call; ? = inconclusive; / = not tested or not shown; [ ] = remark or other dose. Calls follow the shape of the dose curve; as a rule, active = well fitted curve in the direction sought with a large enough effect; inconclusive = small, poorly fitted or top-dose-only effect, or another doubt; inactive = no such curve, though single readings can be large; an effect the other way counts as inactive or inconclusive. Unless noted, % is scaled to controls: 0 for no effect and ±100 for the full control effect; potency is read from the fitted curve at half-maximal effect.

SMILES	AmpC no deterg	Sm TGR block	AmpC inh detg
Cc1[nH]c2ccccc2c1C(=O)CN1C(=O)C(=O)N(C2CCCC2)C1=O	-20%	-3%	3%
O=C1c2ccccc2C(O)N1c1ccc(Cl)cc1 (configuration not stated)	-21%	-1%	?
O=C1C(Cl)=C(NCc2cccnc2)C(=O)c2ccccc21	-9%	45µM*	-2%
Cc1ccccc1CS(=O)(=O)Cc1ccc(C(=O)NCCc2ccccc2)o1	14%	?	-1%
CC[C@]12c3[nH]c4ccccc4c3CCN1C(=O)C(CC(=O)NCc1cccc(C(F)(F)F)c1)C[C@@H]2C(=O)N1CCN(C(=O)C2CC2)CC1 (some centres not stated)	114%	/	/
CCOC(=O)NC1Cc2ccccc2C1Sc1ccccn1 (configuration not stated)	-4%	1%	0%
COc1ccc(NC(=S)Nc2cccnc2)c(OC)c1	-30%	?	-10%
Cc1ccc(SCc2nc(-c3ccc(C(=O)NCc4ccc(Cl)cc4)cc3)oc2C)cc1	/	-7%	16%
O=C(Oc1ccccc1)N1CCN(c2ccccc2F)CC1	1%	-11%	-2%
O=C(CCS(=O)(=O)c1ccc(Br)cc1)Nc1ccccc1Cl	-24%	4%	2%
COc1ccc(OCCCCn2c(CO)nc3ccccc32)cc1	55%	-12%	?
CCc1ccc(OCc2ccc(C(=O)O)o2)cc1	-18%	35µM*	1%
COc1ccccc1NC(=O)C1=C(C)NC(SCC(=O)Nc2ccc(C(=O)O)cc2)=C(C#N)C1c1cccs1 (configuration not stated)	-56%	45µM*	0%
COC(=O)c1ccccc1NC(=O)c1noc2c1CCC2	-34%	-22%	?
CC(C)Oc1ccc(CNC(=O)c2ccc(NC(=O)N3CC(C)Sc4ccccc43)cc2)cc1 (configuration not stated)	/	0%	-1%
CCOC(=O)N1CCC(Nc2cc(C)nc3c(-c4ccccc4OC)c(C)nn23)CC1	28µM*	-5%	-13%
COc1ccc(CNC(=O)c2ccc(-c3nc(CSc4ccc(C)cc4)c(C)o3)cc2)c(OC)c1	/	-6%	4%
COc1ccc(S(=O)(=O)NCCSCc2ccco2)cc1OC	-27%	11µM*	1%
CCn1ncc([C@@H]2C[C@H]3CN(Cc4cccc(Cl)c4)C(=O)[C@]34CCCN24)c1C	35%	-25%	5%
Cc1onc(-c2c(F)cccc2Cl)c1C(=O)N(C)C1CCCCC1	31%	5%	-13%
CCC(=O)N1CCc2cc(Br)cc(S(=O)(=O)NCCc3ccc(OC)c(OC)c3)c21	/	1%	5%
Cc1ccc(C)c(Cn2c(=O)n(C(C)C)c(=O)c3oc4ccccc4c32)c1	/	7%	1%
COc1ccc(N2C(=O)CC(N3CCN(Cc4ccc5c(c4)OCO5)CC3)C2=O)cc1 (configuration not stated)	15%	18µM*	-10%
Cc1cccc(NC(=S)NCc2ccncc2)c1C	-20%	?	-2%
O=C(C1=C(O)C(=O)N(CCN2CCOCC2)C1c1ccc(F)cc1)c1cccs1 (configuration not stated)	-10%	-23%	-6%
SMILES	AmpC no deterg	Sm TGR block	AmpC inh detg
Cc1ccc(C)c(NC(=S)NCC(c2ccccc2)N(C)C)c1 (configuration not stated)	-2%	0%	?
O=C(NCc1ccc(F)cc1)c1ccc(CS(=O)(=O)Cc2ccc(F)cc2)o1	2%	-18%	0%
C=CCn1c(Cc2c(C)[nH]c3ccccc23)nnc1SCC(=O)NCc1ccc(F)cc1	33%	32µM*	-7%
CNC(=S)Nc1ccc([N+](=O)[O-])cc1C	-22%	10µM*	0%
CCc1cccc(C)c1NC(=O)Cn1c(NCCO)nc2ccccc21	-26%	-15%	-4%
CC1(C)CC(=O)C2=C(C1)N(Cc1ccco1)C(=O)C2(NC(=O)c1cccnc1)C(F)(F)F (configuration not stated)	32%	20µM*	-10%
Cc1ccc(/C=C/C(=O)NCCCN2CCN(CCCNC(=O)/C=C/c3ccc(C)o3)CC2)o1	29%	-12%	-8%
CC(C)c1ccc(S(=O)(=O)N2CCN(C(=O)c3cc([N+](=O)[O-])ccc3N3CCOCC3)CC2)cc1	-4%	-3%	?
CCCOc1ccccc1C(=O)N(Cc1cccc(Br)c1)C1CCS(=O)(=O)C1 (configuration not stated)	100%	1%	-5%
CC(=O)N1CCN=C1SCc1ccccc1Cl	0%	-8%	?
O=C(Nc1nccs1)c1ccc2ccccc2n1	1%	4%	-12%
CCCc1nc2sc3c(c2c(=O)n1NC(=O)c1ccco1)CC(C)(C)OC3	-22%	11µM*	-10%[57.1 µM]
COc1ccccc1NC(=O)N(C1CCCC1)C1CCN(C(C)=O)CC1	-16%	-4%	-8%
COc1ccc(S(=O)(=O)c2c(SC)nn(Cc3ccccc3C)c2NC(C)=O)cc1	/	2%	-1%
CCOc1ccc(NS(=O)(=O)c2cc3c(cc2Cl)NC(=O)CO3)cc1	/	3%	17%
Cc1ccc(-c2nn[nH]n2)cc1	-11%	8%	4%
COCCn1c(SCC(=O)c2c(C)[nH]c3ccccc23)nc2cc(C(=O)NC(C)C)ccc2c1=O	/	35µM*	-4%
Cc1ccc(NC(=O)CSc2nnc(Cc3cccn3C)n2-c2ccc(F)cc2)cc1	57%	-26%	?
N#Cc1nc(-c2ccc(COc3ccc(Cl)cc3)o2)oc1N1CCN(c2ccccc2)CC1	/	-1%	3%
CCOC(=O)C1CCN(c2ncnc3c2nnn3C)CC1	/	2%	5%
CCOC(=O)c1c(C)oc2ccc(N(C(=O)Oc3ccccc3)S(=O)(=O)c3ccc(CC)cc3)cc12	/	10%	13%
Cc1ccc(CN2CCN(/N=C/c3ccc(C)s3)CC2)c(C)c1	-52%	5%	2%
Cc1[nH]c2ccccc2c1CC(=O)O	-18%	45µM*	?
CC(=O)Nc1ccc(-c2ccc3nnc(C)n3n2)cc1	-23%	0%	7%
O=C(CC1SC(=O)N(c2ccccc2)C1=O)Nc1ccc(Cl)cc1 (configuration not stated)	-47%	4µM*	1%
SMILES	AmpC no deterg	Sm TGR block	AmpC inh detg
Cc1ccc(N2NC3(CCN(C(N)=O)CC3)NC2=O)cc1	-8%	40µM*	5%
O=C(Nc1ccc(Cl)cc1)Nc1ccccc1Sc1ncc([N+](=O)[O-])s1	-50%	4.5µM*	4%
O=C(CCN1C(=O)c2ccccc2S1(=O)=O)N1CCN(c2cccc(Cl)c2)CC1	126%	2%	-7%
Cc1ccc(CNC(=S)Nc2ccc(C)c([N+](=O)[O-])c2)cc1	-22%	-3%	10%
COc1ccc(CN(C(=O)c2ccco2)c2ccccc2)cc1	-16%	-6%	?
COc1cc(OC)c(NC(=O)/C=C/C(=O)O)cc1Cl	11%	50µM*	-10%
O=C(NCCCc1nc2ccccc2n1Cc1ccccc1Cl)c1ccco1	/	0%	10%
CCC(=O)c1ccccc1OCCCCn1cncn1	-10%	11%	-7%

Source: PubChem (National Center for Advancing Translational Sciences (NCATS))
